Results published in PubChem BioAssay.
For some of these results: Entries with a potency or affinity are not part of this list. Activity calls are given as the source filed them. Unless noted, how the calls were made is not given here.

Key:
[1] = antimalarial activity against Dd2 strain (AID 2302;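 active means growth inhibition above 50% at the single 2 µM test dose, taken to imply half-maximal potency below 2 µM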;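 further: 0% = DMSO untreated growth and 100% = chloroquine plus artemisinin killed control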); conditions: P. falciparum Dd2 in RBCs, LDH growth readout, 72 h; at 2 µM; stronger effect = higher value
[2] = HepG2 cytotoxicity, primary screen, cytotoxicity control for P. falciparum antimalarial project, cell-based, ATP luminescence (AID 2303;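 active means inhibition above 50%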;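 further: 0% = DMSO wells and 100% = digitonin-killed cells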); conditions: HepG2 viability, 24-48 h, at 10 µM, stronger effect = higher value
[3] = target: L-lactate dehydrogenase (Plasmodium falciparum (isolate CDC / Honduras)) (UniProt Q27743); experiment: PfLDH activity inhibition – cell lysate, 3D7 strain, counter-screen for P. falciparum growth inhibition project (AID 2304);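 further: 0% = vehicle and 100% = reference inhibitor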; conditions: P. falciparum 3D7 crude extract, LDH APAD/NBT absorbance; at 2 µM; stronger effect = higher value
Sequence of L-lactate dehydrogenase (Plasmodium falciparum (isolate CDC / Honduras)) (Q27743 whole entry, looked up): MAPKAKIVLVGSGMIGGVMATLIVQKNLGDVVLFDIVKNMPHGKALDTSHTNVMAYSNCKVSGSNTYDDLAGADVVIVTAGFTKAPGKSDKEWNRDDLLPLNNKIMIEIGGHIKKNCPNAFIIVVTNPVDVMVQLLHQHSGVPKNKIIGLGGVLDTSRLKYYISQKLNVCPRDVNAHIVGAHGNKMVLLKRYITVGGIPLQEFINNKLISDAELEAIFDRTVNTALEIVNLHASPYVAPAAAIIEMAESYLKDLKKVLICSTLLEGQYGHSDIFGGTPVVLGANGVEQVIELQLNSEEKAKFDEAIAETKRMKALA

[4] = inhibition of 3D7 malaria parasite growth – strain 3D7 (AID 2306);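 further: 0% = DMSO wells and 100% = chloroquine plus artemisinin control wells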; conditions: P. falciparum 3D7 erythrocytic growth, LDH absorbance, 72 h; at 2 µM; stronger effect = higher value
[5] = target: Calcium-dependent protein kinase 1 (Plasmodium falciparum (isolate 3D7)) (UniProt P62344); experiment: PfCDPK1 kinase inhibitors, biochemical, TCAMS library (AID 1159585; cut-off not given, nearly all actives have IC50 up to about 0.98 µM;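 further: inhibitors leave more ATP so luminescence rises with inhibition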); conditions: recombinant PfCDPK1, Kinase-Glo ATP depletion luminescence
Sequence of Calcium-dependent protein kinase 1 (Plasmodium falciparum (isolate 3D7)) (P62344 whole entry, looked up): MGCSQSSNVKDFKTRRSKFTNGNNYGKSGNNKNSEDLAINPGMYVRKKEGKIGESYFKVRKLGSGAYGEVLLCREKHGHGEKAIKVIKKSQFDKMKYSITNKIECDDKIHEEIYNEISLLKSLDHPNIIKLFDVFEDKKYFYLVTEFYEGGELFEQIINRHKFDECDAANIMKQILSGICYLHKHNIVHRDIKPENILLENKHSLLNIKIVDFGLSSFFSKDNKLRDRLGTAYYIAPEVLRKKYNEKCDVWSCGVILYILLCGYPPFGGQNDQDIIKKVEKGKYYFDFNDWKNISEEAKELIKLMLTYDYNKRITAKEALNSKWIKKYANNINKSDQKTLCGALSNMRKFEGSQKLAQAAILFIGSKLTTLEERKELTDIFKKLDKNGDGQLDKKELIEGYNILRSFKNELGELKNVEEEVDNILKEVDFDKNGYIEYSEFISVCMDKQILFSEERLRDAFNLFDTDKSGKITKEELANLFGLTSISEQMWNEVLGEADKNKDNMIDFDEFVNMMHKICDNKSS

[6] = target: Plasmodium falciparum protein kinase 6 (PK6, PF3D7_1337100) (UniProt Q8IDW1); experiment: PfPK6 kinase inhibitors, biochemical, TCAMS library (AID 1159586); conditions: recombinant PfPK6, Kinase-Glo ATP depletion luminescence
Sequence of Plasmodium falciparum protein kinase 6 (PK6, PF3D7_1337100) (Q8IDW1 1-305): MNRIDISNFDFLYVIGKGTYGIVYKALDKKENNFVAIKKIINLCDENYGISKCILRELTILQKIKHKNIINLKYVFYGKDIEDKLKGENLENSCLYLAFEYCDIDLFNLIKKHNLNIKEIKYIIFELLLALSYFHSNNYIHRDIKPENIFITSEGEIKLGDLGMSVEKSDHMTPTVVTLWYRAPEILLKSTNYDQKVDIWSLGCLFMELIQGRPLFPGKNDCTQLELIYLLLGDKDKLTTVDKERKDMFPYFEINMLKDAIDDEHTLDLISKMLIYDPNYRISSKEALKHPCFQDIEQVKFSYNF

[7] = target: Protein kinase 7 (PK7), Plasmodium falciparum 3D7 (PF3D7_0213400) (UniProt Q7YTF7); experiment: inhibition of Plasmodium PK7 catalytic activity – biochemical, TCAMS antimalarial set, Kinase-Glo luminescence (AID 1159587); conditions: recombinant PfPK7, Kinase-Glo ATP depletion luminescence
Sequence of Protein kinase 7 (PK7), Plasmodium falciparum 3D7 (PF3D7_0213400) (Q7YTF7 1-343): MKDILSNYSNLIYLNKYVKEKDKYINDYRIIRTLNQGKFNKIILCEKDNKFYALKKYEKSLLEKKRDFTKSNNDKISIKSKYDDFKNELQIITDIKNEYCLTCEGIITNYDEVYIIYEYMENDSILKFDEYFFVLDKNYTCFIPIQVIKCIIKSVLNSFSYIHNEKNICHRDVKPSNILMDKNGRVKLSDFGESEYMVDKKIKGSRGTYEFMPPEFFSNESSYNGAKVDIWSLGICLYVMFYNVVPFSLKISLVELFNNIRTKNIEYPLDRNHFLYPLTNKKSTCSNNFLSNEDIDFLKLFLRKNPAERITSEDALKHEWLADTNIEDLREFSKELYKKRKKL

[8] = target: Calcium-dependent protein kinase 4 (Plasmodium falciparum (isolate 3D7)) (UniProt Q8IBS5); experiment: PfCDPK4 kinase inhibitors, biochemical, TCAMS library (AID 1159588; cut-off not given, nearly all actives have IC50 up to about 0.91 µM); conditions: recombinant PfCDPK4, Kinase-Glo ATP depletion luminescence
Sequence of Calcium-dependent protein kinase 4 (Plasmodium falciparum (isolate 3D7)) (Q8IBS5 whole entry, looked up): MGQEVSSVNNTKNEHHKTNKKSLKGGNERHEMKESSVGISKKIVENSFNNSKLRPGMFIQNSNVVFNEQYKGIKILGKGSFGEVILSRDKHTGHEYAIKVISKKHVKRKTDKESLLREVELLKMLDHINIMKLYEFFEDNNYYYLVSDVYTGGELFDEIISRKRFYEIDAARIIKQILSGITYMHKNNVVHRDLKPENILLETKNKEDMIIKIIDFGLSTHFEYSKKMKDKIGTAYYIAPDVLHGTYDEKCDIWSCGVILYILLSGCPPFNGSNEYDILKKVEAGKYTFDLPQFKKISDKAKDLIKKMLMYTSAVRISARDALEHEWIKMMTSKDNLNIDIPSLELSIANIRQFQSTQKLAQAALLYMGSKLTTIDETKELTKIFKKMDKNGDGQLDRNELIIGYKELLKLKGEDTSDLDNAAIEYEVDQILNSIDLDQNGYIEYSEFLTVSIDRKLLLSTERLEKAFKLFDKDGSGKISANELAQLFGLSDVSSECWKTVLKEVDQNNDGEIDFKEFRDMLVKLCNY

CCOc1cc(C(=O)NCCN(C(C)C)C(C)C)ccc1-c1nc2ccc(Cl)cc2[nH]1
active: growth inhibition [1] 90% | growth inhibition [4] 101%
inactive: inhibition [2] 4% | inhibition [3] 2% | outcome [5] | outcome [6] | outcome [7] | outcome [8]

CNC(=O)CNC(=O)COc1cccc2ccccc12
active: growth inhibition [4] 98%
inactive: growth inhibition [1] -6% | inhibition [2] 3% | inhibition [3] -8% | outcome [5] | outcome [6] | outcome [7] | outcome [8]

CCOc1ccccc1CNc1nccc(NCCc2cn(C)c3ccccc23)n1
inactive: inhibition [2] 27% | inhibition [3] -4% | outcome [5] | outcome [6] | outcome [7] | outcome [8]
active: growth inhibition [1] 62% | growth inhibition [4] 98%

O=C(Nc1cc(C(F)(F)F)cc(C(F)(F)F)c1)NC(CCCN1CCC2(CC1)OCc1ccccc12)c1ccc(Cl)c(Cl)c1 (stereo not drawn)
inactive: inhibition [2] 26% | inhibition [3] 2% | outcome [5] | outcome [6] | outcome [7] | outcome [8]
active: growth inhibition [1] 87% | growth inhibition [4] 94%

COc1c(OC)c(OC)c2ccccc2c1CNCCCCCCNCc1c(OC)c(OC)c(OC)c2ccccc12
active: growth inhibition [1] 71% | inhibition [2] 99% | growth inhibition [4] 100%
inactive: inhibition [3] 3% | outcome [5] | outcome [6] | outcome [7] | outcome [8]

COCCN(C(=O)Cc1cccs1)C(C(=O)NCc1ccc(OC)cc1)c1ccc(C(C)C)cc1 (stereo not drawn)
inactive: inhibition [2] -13% | inhibition [3] 4% | outcome [5] | outcome [6] | outcome [7] | outcome [8]
active: growth inhibition [1] 59% | growth inhibition [4] 96%

CC(=O)c1ccc2c(c1)CCN(CCC1CCC(NC(=O)c3cc4ccccc4[nH]3)CC1)CC2 (stereo not drawn)
inactive: growth inhibition [1] 47% | inhibition [3] 2% | outcome [5] | outcome [6] | outcome [7] | outcome [8]
active: inhibition [2] 64% | growth inhibition [4] 86%

COc1ccc(C(=O)CCC(=O)N(Cc2ccc(-c3ccc(CNCCc4ccc(S(C)(=O)=O)cc4)cn3)cc2)C2CCN(Cc3ccccc3)CC2)cc1F
active: growth inhibition [1] 72% | growth inhibition [4] 99%
inactive: inhibition [2] 20% | inhibition [3] 2% | outcome [5] | outcome [6] | outcome [7] | outcome [8]

COc1ccc2nccc([C@H](O)CN3CCC(NCc4nc5c(F)cccc5[nH]4)CC3)c2c1
active: growth inhibition [4] 98%
inactive: growth inhibition [1] 0% | inhibition [2] 0% | inhibition [3] -1% | outcome [5] | outcome [6] | outcome [7] | outcome [8]

COc1ccc(-c2cccc(NC(=O)c3cccs3)c2)cc1CN1CCCN(C)CC1
inactive: growth inhibition [1] 30% | inhibition [2] 17% | inhibition [3] 9% | outcome [5] | outcome [6] | outcome [7] | outcome [8]
active: growth inhibition [4] 100%

CC(COc1ccc2c(c1)OC(C)(C)CC2c1ccccc1)NCC(O)c1cccc(Cl)c1 (stereo not drawn)
active: growth inhibition [1] 96% | growth inhibition [4] 98%
inactive: inhibition [2] 1% | inhibition [3] 3% | outcome [5] | outcome [6] | outcome [7] | outcome [8]

CCCCNCc1ccc(OCc2cccc(COc3ccc(CNCCCC)cc3)c2)cc1
active: inhibition [2] 98% | growth inhibition [4] 100%
inactive: growth inhibition [1] 35% | inhibition [3] 5% | outcome [5] | outcome [6] | outcome [7] | outcome [8]

COc1ccc(-c2cccc(NC(=O)c3ccc(Cl)cc3)c2)cc1CN1CCCN(C)CC1
active: growth inhibition [1] 95% | growth inhibition [4] 101%
inactive: inhibition [2] 29% | inhibition [3] -8% | outcome [5] | outcome [6] | outcome [7] | outcome [8]

Cc1csc2nc(-c3ccccn3)nc(Nc3ccc4ncsc4c3)c12
active: growth inhibition [1] 91% | growth inhibition [4] 85%
inactive: inhibition [2] -3% | inhibition [3] 3% | outcome [5] | outcome [6] | outcome [7] | outcome [8]

CCN(CC)CCN(Cc1ccc(-c2ccc(C(F)(F)F)cc2)cc1)C(=O)Cn1c(CCc2cc(F)c(F)cc2F)nc(=O)c2ccccc21
inactive: inhibition [2] 39% | inhibition [3] -4% | outcome [5] | outcome [6] | outcome [7] | outcome [8]
active: growth inhibition [1] 50% | growth inhibition [4] 99%

COc1cccc(CNC(=O)c2cccc(-c3cccc(CN4CCC(N5CCCC5)CC4)c3)n2)c1
inactive: inhibition [2] 22% | inhibition [3] 1% | outcome [5] | outcome [6] | outcome [7] | outcome [8]
active: growth inhibition [1] 76% | growth inhibition [4] 100%

FC(F)(F)c1cc(Nc2ncnc3ccc(Br)cc23)ccc1OCc1ccccc1
active: growth inhibition [4] 87%
inactive: growth inhibition [1] 9% | inhibition [2] 12% | inhibition [3] 6% | outcome [5] | outcome [6] | outcome [7] | outcome [8]

NC1=NCN(OCc2ccc(Cl)c(Cl)c2)C(N)=N1
active: growth inhibition [4] 95%
inactive: growth inhibition [1] 4% | inhibition [2] 14% | inhibition [3] -3% | outcome [5] | outcome [6] | outcome [7] | outcome [8]

O=C(Nc1ccc([N+](=O)[O-])cc1)Nc1nc2ccc(Cl)cc2s1
inactive: growth inhibition [1] 33% | inhibition [3] 2% | outcome [5] | outcome [6] | outcome [7] | outcome [8]
active: inhibition [2] 63% | growth inhibition [4] 92%

CC(C)c1cccc(OCC2CCN(c3ncc(C(=O)NC4CC4)cc3Cl)CC2)c1
active: growth inhibition [1] 95% | growth inhibition [4] 94%
inactive: inhibition [2] 9% | inhibition [3] -1% | outcome [5] | outcome [6] | outcome [7] | outcome [8]

COc1ccc2nccc(NN=CC=Cc3ccccc3)c2c1
active: growth inhibition [1] 99% | growth inhibition [4] 101%
inactive: inhibition [2] 11% | inhibition [3] -3% | outcome [5] | outcome [6] | outcome [7] | outcome [8]

COc1ccc2nccc(N3CCC(CCNCc4ccc5c(n4)NC(=O)CS5)CC3)c2n1
active: growth inhibition [1] 75% | growth inhibition [4] 102%
inactive: inhibition [2] 32% | inhibition [3] -1% | outcome [5] | outcome [6] | outcome [7] | outcome [8]

O=S(=O)(NCCN1CCCC1)c1ccc(-c2cccc(CNCc3ccccc3)c2)s1
inactive: growth inhibition [1] 43% | inhibition [2] 44% | inhibition [3] 0% | outcome [5] | outcome [6] | outcome [7] | outcome [8]
active: growth inhibition [4] 94%

Cc1cnccc1/C=C/c1cccc(OCCCN2CCc3ccc(S(C)(=O)=O)cc3CC2)c1
inactive: inhibition [2] 1% | inhibition [3] 1% | outcome [5] | outcome [6] | outcome [7] | outcome [8]
active: growth inhibition [1] 72% | growth inhibition [4] 92%

CSc1ccc(C=CC(=O)NC(=O)c2ccccc2O)cc1
inactive: inhibition [2] 2% | inhibition [3] 4% | outcome [5] | outcome [6] | outcome [7] | outcome [8]
active: growth inhibition [1] 96% | growth inhibition [4] 97%

O=c1cc(NCCCNCc2sc(Br)nc2Br)[nH]c2ccccc12
active: growth inhibition [4] 92%
inactive: growth inhibition [1] 44% | inhibition [2] 1% | inhibition [3] -2% | outcome [5] | outcome [6] | outcome [7] | outcome [8]

Cn1c(N)c(C(=O)CSc2ncc(-c3ccc(F)cc3)n2Cc2ccccc2)c(=O)n(C)c1=O
inactive: inhibition [2] 11% | inhibition [3] 1% | outcome [5] | outcome [6] | outcome [7] | outcome [8]
active: growth inhibition [1] 66% | growth inhibition [4] 88%

COc1cc(Cc2cnc(N)nc2N)ccc1Oc1ccc(N)cc1
active: growth inhibition [4] 93%
inactive: growth inhibition [1] -1% | inhibition [2] 0% | inhibition [3] 6% | outcome [5] | outcome [6] | outcome [7] | outcome [8]

O=C(Nc1ccc(-c2cccc(-c3nc4ccccc4[nH]3)c2)cc1)N[C@@H]1C[C@H]1c1ccccc1
inactive: growth inhibition [1] 6% | inhibition [3] -2% | outcome [5] | outcome [6] | outcome [7] | outcome [8]
active: inhibition [2] 63% | growth inhibition [4] 84%

COc1cc(C(F)(F)F)nc2c(CNCCCNc3cc(=O)c4ccccc4[nH]3)scc12
inactive: growth inhibition [1] 16% | inhibition [2] -7% | inhibition [3] -2% | outcome [5] | outcome [6] | outcome [7] | outcome [8]
active: growth inhibition [4] 92%

COc1ccc(Br)cc1/C=C/C(=O)Nc1cccc(C2CCN(C)CC2)c1
active: growth inhibition [4] 95%
inactive: growth inhibition [1] 37% | inhibition [2] 44% | inhibition [3] -2% | outcome [5] | outcome [6] | outcome [7] | outcome [8]

CC(C)c1ccc2[nH]c(C(=O)NC3CCC(N4CCCc5ccc(C#N)cc5C4)CC3)cc2c1 (stereo not drawn)
inactive: growth inhibition [1] 27% | inhibition [2] 48% | inhibition [3] -3% | outcome [5] | outcome [6] | outcome [7] | outcome [8]
active: growth inhibition [4] 91%

CC1(C)S(=O)(=O)CC(O)CS1(=O)=O
active: growth inhibition [4] 98%
inactive: growth inhibition [1] 9% | inhibition [2] 8% | inhibition [3] 3% | outcome [5] | outcome [6] | outcome [7] | outcome [8]

Cc1cccc2[nH]c(-c3cccc(-c4ccc(NC(=O)c5ccc(=O)[nH]n5)cc4)c3)nc12
inactive: growth inhibition [1] 27% | inhibition [2] 18% | inhibition [3] 1% | outcome [5] | outcome [6] | outcome [7] | outcome [8]
active: growth inhibition [4] 101%

CCN(CC)CCN(Cc1ccc(-c2ccc(C(F)(F)F)cc2)cc1)C(=O)Cn1c(CCc2ccc(F)c(F)c2)nc(=O)c2ccccc21
active: growth inhibition [1] 62% | growth inhibition [4] 99%
inactive: inhibition [2] 31% | inhibition [3] 3% | outcome [5] | outcome [6] | outcome [7] | outcome [8]

CN(Cc1ccccc1)C1CCCN(c2cc(NC(=O)c3cccs3)ccn2)C1 (stereo not drawn)
active: growth inhibition [1] 90% | growth inhibition [4] 88%
inactive: inhibition [2] 2% | inhibition [3] -1% | outcome [5] | outcome [6] | outcome [7] | outcome [8]

Cc1noc(C)c1-c1ccc2c(Nc3cccc4c3-c3ccccc3C4=O)c(C(=O)NCc3ccccc3I)cnc2c1
inactive: inhibition [2] 27% | inhibition [3] 2% | outcome [5] | outcome [6] | outcome [7] | outcome [8]
active: growth inhibition [1] 99% | growth inhibition [4] 99%

CC(C)C(=O)NC(c1cccs1)c1cc(Cl)c2cccnc2c1O (stereo not drawn)
inactive: inhibition [2] 23% | inhibition [3] -2% | outcome [5] | outcome [6] | outcome [7] | outcome [8]
active: growth inhibition [1] 91% | growth inhibition [4] 91%

COc1cc2c(cc1OC)C(C(=O)c1ccccc1)=NCC2
inactive: inhibition [2] 19% | inhibition [3] 0% | outcome [5] | outcome [6] | outcome [7] | outcome [8]
active: growth inhibition [1] 62% | growth inhibition [4] 85%

Cc1cc(C(F)(F)F)n2nc(C(=O)N(C)Cc3cncn3Cc3ccc(F)cc3)cc2n1
active: growth inhibition [1] 96% | growth inhibition [4] 101%
inactive: inhibition [2] -1% | inhibition [3] 0% | outcome [5] | outcome [6] | outcome [7] | outcome [8]

CN(C)Cc1cc(Nc2ccnc3cc(Cl)ccc23)ccc1O
inactive: inhibition [2] 36% | inhibition [3] -3% | outcome [5] | outcome [6] | outcome [7] | outcome [8]
active: growth inhibition [1] 100% | growth inhibition [4] 100%
